The values that follow come from PubChem BioAssay.

Activity calls are given as the source filed them.

Experiment [1] is described as follows: small molecules captured by biotinylated probe aFSTL3 – biochemical, small-molecule microarray, fluorescence 635/667, stem cell growth factor project, primary screen (AID 1064).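 Further: measures binding of the biotinylated anti-FSTL3 antibody to printed compounds.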 To be noted: higher = more signal.
A short description of experiment [2]: binders from COS7 lysate, DM2A8 probe, primary screen, torsin A project, cell lysate, small-molecule microarray, fluorescence 635/667 (AID 1065). To be noted: higher = more signal, COS7 lysate expressing mutant human TOR1A.
Experiment [3] in a line: small molecules captured by biotinylated probe aFGF2 – biochemical, small-molecule microarray, fluorescence 635/667, stem cell growth factor project, primary screen (AID 1067).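 Further: measures binding of biotinylated aFGF2 protein to printed compounds on slides; z-score merges feature fluorescence and signal-to-noise across triplicate slides.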 To be noted: higher = more signal.
Experiment [4] in a line: small molecules captured by biotinylated probe aFGF10 – biochemical, small-molecule microarray, fluorescence 635/667, stem cell growth factor project, primary screen (AID 1071).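 Further: score merges 667 nm spot intensity and signal to noise from triplicate slides.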 To be noted: higher = more signal.
Experiment [5] has as its target Neurogenic locus notch homolog protein 2 (Homo sapiens) (UniProt Q04721). The experiment can be described thus: small molecules binding Notch2 protein – biochemical, small-molecule microarray, 635 nm fluorescence, stem cell growth factors, primary screen (AID 1073). To be noted: higher = more signal.
In experiment [6] the target is Pro-neuregulin-1, membrane-bound isoform (Homo sapiens) (UniProt Q02297). Nature of the experiment: small molecules binding neuregulin-1 protein – biochemical, small-molecule microarray, fluorescence 635/667, psychiatric disease protein project, primary screen (AID 1075).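 Further: score combines 667 nm spot fluorescence with signal to noise.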 To be noted: NRG1 binding, 635 nm fluorescence, higher = more signal.
Experiment [7] relates to Neuregulin-1 EGF-like domain. Nature of the experiment: small molecules binding NRG1 EGF domain – biochemical, small-molecule microarray, 635 nm fluorescence, primary screen (AID 1081).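 Further: binding of the protein to compounds printed on small-molecule microarray slides.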 To be noted: higher = more signal.
A short description of experiment [8]: FRG1 expression reporter modulators in myotubes – cell-based, C2C12 myotubes, firefly/Renilla luciferase, luminescence, FRG1 inhibition for FSHD, primary screen (AID 1084). To be noted: FRG1 promoter luciferase, higher = more signal, called active from +8 up or from −8 down.
A short description of experiment [9]: small molecules captured by biotinylated probe aFST – biochemical, small-molecule microarray, fluorescence 635/667, stem cell growth factor project, primary screen (AID 1086).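 Further: score merges 667 nm fluorescence with signal-to-noise of each printed compound spot.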 To be noted: higher = more signal.
Experiment [10] is described as follows: binders of probe aHhip on microarray, primary screen, stem cell growth factor project, biochemical, small-molecule microarray, fluorescence 635/667 (AID 1087).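 Further: score merges spot fluorescence at 667nm with spot signal to noise ratio.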 To be noted: higher = more signal.
Experiment [11] relates to PRMT1 (protein arginine N-methyltransferase 1). The experiment can be described thus: small molecules binding arginine methyltransferase PRMT1 – biochemical, small-molecule microarray, 635 nm fluorescence, primary screen (AID 1088).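 Further: binding of Prmt1 protein to compounds spotted on small-molecule microarray slides.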 The settings on record: higher = more signal.
A short description of experiment [12]: growth effects on S. cerevisiae YJM789 – YJM789 clinical isolate, OD600, 24 h, basal, primary screen (AID 1089).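 Further: growth of clinical yeast isolate S. cerevisiae YJM 789 seeded 1000 cells per well; test concentration not given here.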 To be noted: higher = more signal, called active from +8 up or from −8 down.
Experiment [13] in a line: S. pombe growth modifiers, basal conditions – strain 972, OD600, 24 h, no modulator, primary screen (AID 1090).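 Further: basal condition with compound alone and no growth modifier present; test concentration not given here.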 The settings on record: S. pombe 972 growth, higher = more signal, called active from +8 up or from −8 down.
The nature of experiment [14]: budding yeast growth modifiers under rapamycin – strain BY4716, OD600, 96 h, primary screen (AID 1091). Further: test concentration not given here. To be noted: S. cerevisiae BY4716 + rapamycin, higher = more signal, called active from +8 up or from −8 down.
Experiment [15] has as its target Torsin-1A-interacting protein 2 (Homo sapiens) (UniProt Q8NFQ8). The experiment can be described thus: small molecules binding lysate-expressed LULL1 – cell lysate, human LULL1 lysate, 635/667 nm fluorescence, primary screen (AID 1092).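 Further: probe is lysate of COS7 cells overexpressing human LULL1; score merges per-feature 667 nm fluorescence with signal-to-noise.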 To be noted: small-molecule microarray, hLULL1 lysate binding, 635 nm fluorescence; higher = more signal.
A short description of experiment [16]: optical density change of DRC41 E. coli – strain DRC41, OD650, 24 h, E. coli filamentation project, primary screen (AID 1093).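 Further: MC1000 strain lacking acrAB efflux and sulA so SOS filamentation is blocked; test concentration not given here.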 To be noted: E. coli DRC41 growth, higher = more signal, called active from +8 up or from −8 down.

Torsin-1A-interacting protein 2 (Homo sapiens), sequence (Q8NFQ8 whole entry, looked up): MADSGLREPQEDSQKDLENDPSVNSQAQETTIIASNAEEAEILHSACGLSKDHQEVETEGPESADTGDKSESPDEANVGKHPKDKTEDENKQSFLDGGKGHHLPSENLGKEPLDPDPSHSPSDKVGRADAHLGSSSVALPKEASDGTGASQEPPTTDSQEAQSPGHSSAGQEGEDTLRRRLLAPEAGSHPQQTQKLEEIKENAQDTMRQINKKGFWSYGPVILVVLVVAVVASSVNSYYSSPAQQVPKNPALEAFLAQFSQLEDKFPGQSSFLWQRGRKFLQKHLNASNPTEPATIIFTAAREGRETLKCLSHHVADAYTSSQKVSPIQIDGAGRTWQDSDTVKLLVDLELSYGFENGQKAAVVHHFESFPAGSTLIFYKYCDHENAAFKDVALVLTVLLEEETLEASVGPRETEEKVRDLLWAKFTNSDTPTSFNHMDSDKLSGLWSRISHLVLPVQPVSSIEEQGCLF
Neurogenic locus notch homolog protein 2 (Homo sapiens), sequence (Q04721 whole entry, looked up, canonical isoform): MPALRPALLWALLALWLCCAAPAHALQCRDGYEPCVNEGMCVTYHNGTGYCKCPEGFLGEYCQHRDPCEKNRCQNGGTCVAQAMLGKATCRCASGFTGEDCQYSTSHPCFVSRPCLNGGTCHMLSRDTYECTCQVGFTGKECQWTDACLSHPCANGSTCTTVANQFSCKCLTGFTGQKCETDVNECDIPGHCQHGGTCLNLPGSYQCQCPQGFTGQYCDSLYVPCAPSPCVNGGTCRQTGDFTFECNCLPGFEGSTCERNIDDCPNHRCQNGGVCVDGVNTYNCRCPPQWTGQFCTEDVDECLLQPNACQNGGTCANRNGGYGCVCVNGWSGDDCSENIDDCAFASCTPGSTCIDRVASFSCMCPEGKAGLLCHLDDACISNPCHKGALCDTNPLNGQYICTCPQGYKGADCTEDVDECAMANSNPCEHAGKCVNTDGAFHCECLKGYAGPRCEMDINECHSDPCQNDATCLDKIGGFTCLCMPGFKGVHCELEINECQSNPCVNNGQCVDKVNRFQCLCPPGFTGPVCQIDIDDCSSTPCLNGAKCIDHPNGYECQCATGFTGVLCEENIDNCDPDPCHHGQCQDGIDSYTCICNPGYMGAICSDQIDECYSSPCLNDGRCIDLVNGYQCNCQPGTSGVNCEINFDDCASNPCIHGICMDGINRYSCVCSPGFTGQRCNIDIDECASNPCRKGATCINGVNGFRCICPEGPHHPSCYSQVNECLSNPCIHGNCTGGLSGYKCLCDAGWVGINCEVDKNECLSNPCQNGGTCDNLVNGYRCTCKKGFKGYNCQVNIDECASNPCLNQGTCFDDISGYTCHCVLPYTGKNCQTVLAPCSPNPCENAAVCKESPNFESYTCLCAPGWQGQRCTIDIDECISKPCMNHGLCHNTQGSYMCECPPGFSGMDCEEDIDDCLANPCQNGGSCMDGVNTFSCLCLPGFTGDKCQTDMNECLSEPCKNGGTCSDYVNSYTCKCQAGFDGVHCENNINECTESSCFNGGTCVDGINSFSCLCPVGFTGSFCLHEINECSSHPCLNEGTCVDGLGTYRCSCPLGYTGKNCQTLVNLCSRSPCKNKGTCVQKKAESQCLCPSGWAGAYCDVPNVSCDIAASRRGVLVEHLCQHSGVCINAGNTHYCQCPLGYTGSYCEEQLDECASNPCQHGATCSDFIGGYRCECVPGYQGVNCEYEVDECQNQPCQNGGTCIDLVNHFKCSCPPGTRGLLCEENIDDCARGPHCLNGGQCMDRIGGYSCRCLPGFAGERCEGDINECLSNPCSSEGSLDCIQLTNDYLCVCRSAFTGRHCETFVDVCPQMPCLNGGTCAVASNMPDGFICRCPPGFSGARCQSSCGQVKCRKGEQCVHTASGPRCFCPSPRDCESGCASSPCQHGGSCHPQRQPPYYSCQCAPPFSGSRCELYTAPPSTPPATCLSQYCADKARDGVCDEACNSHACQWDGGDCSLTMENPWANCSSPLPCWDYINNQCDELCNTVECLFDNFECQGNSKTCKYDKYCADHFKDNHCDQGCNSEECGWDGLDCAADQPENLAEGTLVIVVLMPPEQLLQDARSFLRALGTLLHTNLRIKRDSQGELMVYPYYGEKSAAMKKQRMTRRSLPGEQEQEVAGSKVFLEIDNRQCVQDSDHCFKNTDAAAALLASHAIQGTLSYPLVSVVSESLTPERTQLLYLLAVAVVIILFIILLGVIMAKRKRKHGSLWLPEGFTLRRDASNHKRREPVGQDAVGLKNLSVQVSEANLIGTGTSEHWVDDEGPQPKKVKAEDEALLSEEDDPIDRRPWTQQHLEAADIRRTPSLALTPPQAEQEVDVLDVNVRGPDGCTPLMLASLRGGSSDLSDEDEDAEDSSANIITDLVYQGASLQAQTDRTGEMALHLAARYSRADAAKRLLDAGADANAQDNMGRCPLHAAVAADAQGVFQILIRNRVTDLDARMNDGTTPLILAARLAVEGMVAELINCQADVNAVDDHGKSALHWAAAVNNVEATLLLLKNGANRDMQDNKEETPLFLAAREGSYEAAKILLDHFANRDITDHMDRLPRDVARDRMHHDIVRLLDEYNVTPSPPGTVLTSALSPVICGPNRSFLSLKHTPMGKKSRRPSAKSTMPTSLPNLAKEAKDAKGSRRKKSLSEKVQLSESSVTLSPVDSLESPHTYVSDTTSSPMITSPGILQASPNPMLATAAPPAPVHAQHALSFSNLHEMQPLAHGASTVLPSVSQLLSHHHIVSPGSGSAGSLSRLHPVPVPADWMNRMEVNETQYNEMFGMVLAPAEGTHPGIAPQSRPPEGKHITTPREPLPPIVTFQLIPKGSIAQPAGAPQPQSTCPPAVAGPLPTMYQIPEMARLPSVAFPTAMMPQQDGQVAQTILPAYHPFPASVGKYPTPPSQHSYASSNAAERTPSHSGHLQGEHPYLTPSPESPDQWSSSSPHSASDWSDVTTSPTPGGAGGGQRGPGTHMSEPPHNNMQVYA
Pro-neuregulin-1, membrane-bound isoform (Homo sapiens), sequence (Q02297 whole entry, looked up, the tested form may be a part, canonical isoform): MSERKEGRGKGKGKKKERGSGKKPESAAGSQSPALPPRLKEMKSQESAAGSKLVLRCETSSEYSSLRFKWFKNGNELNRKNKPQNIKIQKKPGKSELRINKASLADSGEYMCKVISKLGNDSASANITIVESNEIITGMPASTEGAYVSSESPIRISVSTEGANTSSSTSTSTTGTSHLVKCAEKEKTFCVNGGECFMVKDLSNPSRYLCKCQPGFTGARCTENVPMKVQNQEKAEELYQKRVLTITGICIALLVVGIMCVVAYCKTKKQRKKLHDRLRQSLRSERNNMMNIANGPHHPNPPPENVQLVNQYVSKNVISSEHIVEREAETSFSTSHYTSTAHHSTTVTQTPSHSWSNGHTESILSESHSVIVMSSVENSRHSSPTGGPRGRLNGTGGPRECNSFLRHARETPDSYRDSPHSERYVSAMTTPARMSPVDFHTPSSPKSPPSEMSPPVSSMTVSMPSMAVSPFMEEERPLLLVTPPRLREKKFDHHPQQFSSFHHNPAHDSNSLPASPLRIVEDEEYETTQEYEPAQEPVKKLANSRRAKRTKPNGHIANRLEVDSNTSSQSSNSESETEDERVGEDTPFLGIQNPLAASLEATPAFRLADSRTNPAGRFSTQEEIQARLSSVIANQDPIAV

For the compound `C/C=C/[C@@H](CCn1cc(CCO[Si](C(C)C)(C(C)C)C(C)C)nn1)[Si](C)(C)c1ccc(OC)cc1`, the composite z-score in experiment [1] is 0.502; in experiment [2] it was -0.416; in experiment [3], -0.271; in experiment [4], -2.29; in experiment [5], -2.88; in experiment [6], -0.774. Also, the composite z-score was -0.48 in [7]; -0.986 in experiment [9]; -0.413 in [10]; -0.551 in experiment [11]; -0.356 in experiment [15]. Besides, the z-score in [8] is -1.33 (inactive); in experiment [12] it was -3.08 (inactive); in experiment [13], -2.88 (inactive); in experiment [14] it was -1.94 (inactive); in experiment [16], -0.715 (inactive).

Turning to `C=C(C(=O)CC[C@H](OC(C)=O)c1ccc(CO)o1)C(C)C`, the composite z-score in experiment [1] was -0.466; in [2], 0.615; in experiment [3], -0.189; in experiment [4] it was 0.122; in experiment [5], -1.28; in experiment [6], -0.116. In addition, the composite z-score in experiment [7] is 0.388; in [9] it was -0.393; in [10] it was 0.0596; in [11] it was 0.966; in experiment [15], 0.468. For the same compound, the z-score in [8] was -0.629 (inactive); in experiment [12], 1.01 (inactive); in [13], -0.344 (inactive); in experiment [14], -0.454 (inactive); in experiment [16], 1.44 (inactive).

Take `[N-]=[N+]=NCc1ccccc1C[C@]1(C(=O)NCc2ccccc2)N=C(c2ccc(OCCCO)cc2)O[C@H]1c1ccccc1`: the composite z-score is 1.45 in experiment [1]; 1.21 in experiment [2]; 0.135 in [3]; 0.17 in [4]; 1.15 in experiment [5]; 0.994 in experiment [6]. In addition, the composite z-score in [7] is 0.97; in experiment [9] it was 0.407; in experiment [10], -0.224; in [11], 0.544; in [15] it was 2.47. Further, the z-score is -2.74 (inactive) in experiment [8]; 2.2 (inactive) in experiment [12]; 2.85 (inactive) in experiment [13]; 35.5 (active) in experiment [14]; 1.85 (inactive) in experiment [16].

On to `COC(=O)[C@@]1(CCC(=O)OC(C)(C)C)COC(c2ccc(OCCCO)cc2)=N1`, for which the composite z-score in experiment [1] is 1.47; in [2] it was -1.53; in experiment [3], -0.212; in [4], -1.92; in experiment [5], -1.89; in experiment [6], -0.312. The composite z-score in [7] is 0.256; in experiment [9], -0.311; in experiment [10], -0.405; in [11], -0.964; in experiment [15], -0.771. The z-score was -0.44 (inactive) in [8]; -1.42 (inactive) in experiment [12]; -0.502 (inactive) in experiment [13]; -0.752 (inactive) in experiment [14]; 0.989 (inactive) in [16].

Take `CCCCCCC#C[Si](O[C@H](c1ccccc1)c1cn(Cc2ccccc2)nn1)(C(C)C)C(C)C`: the composite z-score in [1] was -0.331; in experiment [2], -0.0435; in [3], 0.0339; in [4], 0.388; in experiment [5], 0.433; in [6], -0.0854. Besides, the composite z-score in [7] is -0.0419; in experiment [9], 0.129; in experiment [10], 0.243; in [11], 0.63; in [15], 0.468. Besides, the z-score in experiment [8] is -0.494 (inactive); in [12], -0.501 (inactive); in experiment [13], -1.19 (inactive); in experiment [14] it was -0.287 (inactive); in experiment [16], 2.25 (inactive).

In the case of `COc1c(C)cc(-c2cc3c(c(CCc4ccccc4)n2)[Si](C(C)C)(C(C)C)OC3)cc1C`, the composite z-score in experiment [1] was -0.496; in experiment [2], 1.49; in [3] it was -0.125; in experiment [4], 0.358; in [5], 0.364; in experiment [6], -0.355. In addition, the composite z-score in experiment [7] was 0.578; in experiment [9] it was 0.287; in experiment [10] it was -0.0346; in experiment [11], 1.42; in [15], 0.778. Further, the z-score in experiment [8] was -0.14 (inactive); in experiment [12], -0.819 (inactive); in experiment [13] it was -1.57 (inactive); in experiment [14], -0.618 (inactive); in experiment [16], 2.29 (inactive).

In the case of `CC(C)(C)OC(=O)CC[C@]1(C(=O)NCc2ccccc2)N=C(c2ccc(OCCCO)cc2)O[C@H]1c1ccccc1N=[N+]=[N-]`, the composite z-score turned out to be 1.4 in experiment [1]; 1.11 in experiment [2]; 0.231 in experiment [3]; 0.907 in experiment [4]; 1.65 in experiment [5]; 1.91 in experiment [6]. Also, the composite z-score in [7] is 1.26; in [9], 1.62; in [10], -0.248; in experiment [11], 1.55; in experiment [15], 3.41. In addition, the z-score is 1.14 (inactive) in [8]; -0.182 (inactive) in experiment [12]; -0.654 (inactive) in experiment [13]; 2.97 (inactive) in [14]; 0.876 (inactive) in experiment [16].

Take `CC(C)(C)OC(=O)CC[C@@]1(C(=O)NCc2ccccc2)N=C(c2ccc(OCCCO)cc2)O[C@@H]1c1ccccc1CN=[N+]=[N-]`: the composite z-score worked out at 0.492 in experiment [1]; 1.41 in experiment [2]; 0.015 in experiment [3]; 1.18 in [4]; 1.49 in [5]; 1.16 in [6]. In addition, the composite z-score was 1.15 in experiment [7]; 1.19 in experiment [9]; -0.148 in [10]; 1.53 in experiment [11]; 2.3 in experiment [15]. For the same compound, the z-score is 0.59 (inactive) in experiment [8]; -0.0222 (inactive) in experiment [12]; -0.0704 (inactive) in [13]; -0.13 (inactive) in experiment [14]; 2.64 (inactive) in experiment [16].

`CC(C)C(CO)N1C(=O)[C@@H]2[C@H]3C(=O)OCC=C[C@H]3OC23C=CCN(Cc2ccccc2)C(=O)[C@@H]13` (stereo not given in full): the composite z-score in experiment [1] is -0.302; in experiment [2] it was -0.438; in experiment [3] it was -0.116; in experiment [4], -0.307; in [5], -0.834; in [6], -0.72. Further, the composite z-score in [7] was -0.386; in experiment [9], -0.361; in [10], -0.0994; in experiment [11], -0.462; in [15], -1.04. The z-score in experiment [8] is -0.699 (inactive); in [12], -0.899 (inactive); in experiment [13], -0.742 (inactive); in experiment [14], -1.06 (inactive); in [16], 2.08 (inactive).

In the case of `C=CCC(OC(C)=O)[C@@H]1[C@@H](N(Cc2cc3ccccc3o2)C(=O)c2ccc(-c3ccccc3)cc2)c2cc(OCCCO)ccc2N1C(=O)c1ccc(-c2ccccc2)cc1` (stereo not given in full), the composite z-score in experiment [1] was 0.218; in experiment [2], -0.352; in [3], -0.0985; in experiment [4] it was 0.0925; in [5] it was 0.11; in experiment [6] it was -0.196. The composite z-score in experiment [7] is -0.714; in [9], 0.105; in experiment [10], -0.0994; in experiment [11], -0.527; in experiment [15], 0.94. For the same compound, the z-score was -1.24 (inactive) in experiment [8]; 1.13 (inactive) in experiment [12]; 0.0977 (inactive) in experiment [13]; 1.38 (inactive) in experiment [14]; 1.95 (inactive) in [16].
